In PubChem BioAssay (NCATS):
Results filed as inconclusive are left out. Where a call stands in place of a potency, no number is given. Calls of active or inactive are those of the source. Unless noted, the call rests on the fitted dose curve; in most records, active means well fitted curve in the direction sought with a large enough effect; inconclusive means small, poorly fitted or top-dose-only effect, or another doubt; inactive means no such curve, though single readings can be large; an effect the other way counts as inactive or inconclusive.

Legend:
[1] = biological target: Cytochrome P450 3A4 (Homo sapiens) (UniProt P08684); test: qHTS Assay for Inhibitors and Substrates of Cytochrome P450 3A4 (AID 884); further: nearly all actives have a fitted effect of over 50% in size
How it was run: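 20 nM human CYP3A4 with 25 uM Luciferin-PPXE (at KM) in 200 mM KPO4, preincubated 10 min with compound; NADPH regeneration started a 60 min RT reaction. Luciferin detected by luminescence, normalized to 57 uM ketoconazole as full inhibition.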

[2] = Confirmation and Secondary Assay for Modulators of Hemoglobin Beta Chain Splicing at IVS2 654 locus (AID 910);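 further: per-well total GFP intensity by laser scanning cytometry after 2-day treatment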
How it was run: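 HeLa cells stably carrying EGFP interrupted by mutant beta-globin IVS2-654 intron (CMV-driven) were treated with compound for 2 days at 37C; corrected splicing was scored as total peak GFP intensity per well (488 nm excitation, 500-520 nm emission).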

[3] = Confirmation and Secondary Assay for Modulators of Hemoglobin Beta Chain Splicing at IVS2 705 locus (AID 930);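 further: HeLa cells stably expressing the EGFP-705 splicing reporter; GFP fluorescence per well restored by corrected splicing of the IVS2-705 intron in EGFP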
How it was run: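 HeLa EGFP-705 reporter; 500 cells/well, o/n 37C 5% CO2; cpd 2 d; 488 ex/500-520 em laser scan; total peak GFP intensity/well. Ref: 500 nM […] antisense PNA.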

[4] = qHTS Assay for Lipid Storage Modulators (AID 1519; calls by dose curve); conditions: Drosophila S3 cells, BODIPY lipid droplet/cell ratio, laser cytometry, cells loaded with oleic acid; for activity change, negative = inhibition: at 57.5 µM (top of the series)
How it was run: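 Cells seeded at 5,000 per well were treated with compounds over a concentration series and loaded with oleic acid (400 uM, as added). Lipid droplet fluorescence (488 nm excitation, 500-530 nm channel) was read by laser-scanning cytometry and normalized to 20 uM Triacsin C.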

[5] = biological target: Ubiquitin carboxyl-terminal hydrolase 1 (Homo sapiens) (UniProt O94782); test: Inhibitors of USP1/UAF1: Pilot qHTS (AID 504865);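 further: rhodamine fluorescence freed from ubiquitin-rhodamine substrate followed over time; top concentration of the series differs between compounds; nearly all actives have a fitted effect of over 35% in size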
How it was run: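 Enzyme-free wells gave the negative control, while test wells held 1nM USP1/UAF1 preincubated with compound for 15 min at room temperature. Ub-Rho at 150nM final started the reaction, and fluorescence at 480/540 nm was recorded kinetically.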

[6] = measured here: cell count channel max response
[7] = measured here: lipid channel max response

Chain of Cytochrome P450 3A4 (Homo sapiens) (P08684 whole entry, looked up): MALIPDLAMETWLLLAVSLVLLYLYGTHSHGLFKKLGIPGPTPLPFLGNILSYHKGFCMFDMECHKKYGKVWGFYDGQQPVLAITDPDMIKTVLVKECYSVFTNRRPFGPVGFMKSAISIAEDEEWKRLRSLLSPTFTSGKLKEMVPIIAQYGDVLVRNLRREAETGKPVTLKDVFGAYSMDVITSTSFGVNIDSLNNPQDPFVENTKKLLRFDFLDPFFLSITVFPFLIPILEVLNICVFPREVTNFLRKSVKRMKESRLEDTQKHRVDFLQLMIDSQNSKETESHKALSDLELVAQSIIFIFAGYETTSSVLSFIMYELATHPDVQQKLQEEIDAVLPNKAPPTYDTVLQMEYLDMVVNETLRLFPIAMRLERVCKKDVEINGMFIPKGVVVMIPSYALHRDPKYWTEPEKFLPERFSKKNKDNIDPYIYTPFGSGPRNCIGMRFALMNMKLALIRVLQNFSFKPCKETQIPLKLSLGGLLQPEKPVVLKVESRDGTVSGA
Chain of Ubiquitin carboxyl-terminal hydrolase 1 (Homo sapiens) (O94782 whole entry, looked up): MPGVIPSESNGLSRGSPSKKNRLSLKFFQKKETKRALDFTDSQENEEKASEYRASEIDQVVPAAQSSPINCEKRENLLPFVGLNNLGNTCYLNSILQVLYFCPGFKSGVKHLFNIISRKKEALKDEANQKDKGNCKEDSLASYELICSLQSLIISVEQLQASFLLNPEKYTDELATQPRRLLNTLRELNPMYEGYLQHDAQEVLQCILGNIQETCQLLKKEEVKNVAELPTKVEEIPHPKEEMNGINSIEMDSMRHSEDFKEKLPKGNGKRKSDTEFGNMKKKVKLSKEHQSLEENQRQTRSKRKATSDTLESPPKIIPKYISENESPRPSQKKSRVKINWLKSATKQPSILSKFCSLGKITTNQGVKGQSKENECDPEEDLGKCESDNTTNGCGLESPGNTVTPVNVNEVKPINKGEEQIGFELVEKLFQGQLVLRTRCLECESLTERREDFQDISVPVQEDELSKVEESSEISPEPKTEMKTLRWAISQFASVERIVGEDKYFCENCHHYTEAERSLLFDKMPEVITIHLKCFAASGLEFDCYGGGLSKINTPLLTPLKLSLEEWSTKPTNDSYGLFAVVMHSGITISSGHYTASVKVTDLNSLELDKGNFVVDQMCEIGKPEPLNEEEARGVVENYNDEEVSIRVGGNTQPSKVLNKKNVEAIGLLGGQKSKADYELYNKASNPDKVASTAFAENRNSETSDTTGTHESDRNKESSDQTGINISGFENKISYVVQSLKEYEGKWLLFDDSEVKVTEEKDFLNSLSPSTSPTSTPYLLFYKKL

Row | Compound | Potency [1] | Potency [2] | Potency [3] | activity change, negative = inhibition [4] | max response [4, 6] [%] | max response [4, 7] [%] | Potency [5]
1 | CC(=O)OC1CC[C@@]2(C)C(CC[C@@]3(C)C2CC=C2C4CC(C)(C)CC[C@]4(C)CC[C@@]23C)C1(C)C (stereo not given in full) | inactive | inactive | inactive | 4.64% (inactive) | 6.83 | 14 | inactive
2 | Nc1nc2c(nc(Br)n2C2OC(CO)C(O)C2O)c(=O)[nH]1 (stereo not given) | inactive | inactive | inactive | 2.67% (inactive) | 15.6 | 18.1 | inactive
3 | CC1CCC2(C(=O)O)CCC3(C)C(=CCC4C3(C)CCC3[C@@]4(C)CC(O)C(O)[C@@]3(C)CO)C2C1C (stereo not given in full) | inactive | inactive | inactive | 3.5% (inactive) | 22.9 | 33.5 | inactive
4 | COc1cc2c(cc1O)C(Cc1ccc(O)cc1)[N+](C)(C)CC2 (stereo not given) | inactive | inactive | inactive | 12.6% (inactive) | 6.75 | 22.8 | inactive
5 | COc1cc(O)c(C(=O)O)c(O)c1 | inactive | inactive | inactive | 4.12% (inactive) | 1.93 | 6.74 | inactive
6 | CC(C)=CC1C(C(=O)O)C1(C)C (stereo not given) | inactive | inactive | inactive | 7.47% (inactive) | 18 | 29.9 | inactive
7 | COC1[C@H](OC(N)=O)C(O)[C@H](Oc2ccc3c(O)c(NC(=O)c4ccc(O)c(CC=C(C)C)c4)c(=O)oc3c2C)OC1(C)C (stereo not given in full) | inactive | inactive | inactive | 8.38% (inactive) | 13.2 | 25.2 | inactive
8 | CC(C)c1c(O)c(-c2cc3c(c(C(C)C)c2O)CCC2C(C)(C)CCC[C@@]32C)cc2c1CCC1C(C)(C)CCC[C@@]21C (stereo not given in full) | inactive | inactive | inactive | 8.62% (inactive) | 4.25 | 16.8 | inactive
9 | CC(=O)N[C@H](Cc1c[nH]c2ccccc12)C(N)=O | inactive | inactive | inactive | 4.6% (inactive) | 3.77 | 4.03 | inactive
10 | CCCC1CC(C(=O)N[C@H](C(C)O)C2OC(SC)[C@@H](O)C(O)C2O)N(C)C1 (stereo not given in full) | inactive | inactive | inactive | 12.2% (inactive) | 19.1 | 38.8 | inactive
11 | COC1C(O)C(O)C(O)C(O)C1O (stereo not given) | inactive | inactive | inactive | 5.15% (inactive) | 13.2 | 22.7 | inactive
12 | COC1=CC(C)C2CC3OC(=O)CC4C(C)=C(OC)C(=O)C([C@]2(C)C1=O)[C@]34C (stereo not given in full) | inactive | inactive | inactive | 1.13% (inactive) | 5.55 | 6.48 | inactive
13 | CC(C)CCCC(C)C1CCC2C3CC[C@H]4CC(=O)CC[C@@]4(C)C3CC[C@@]12C (stereo not given in full) | inactive | inactive | inactive | 1.96% (inactive) | 8.57 | 10.7 | inactive
14 | CC(=O)OCCC(C)CCC=C(C)C (stereo not given) | inactive | inactive | inactive | 5.97% (inactive) | 4.67 | 12.4 | inactive
15 | C/C=C1\C2C=C(C)C[C@@]1(N)c1ccc(=O)[nH]c1C2 | inactive | inactive | inactive | 13.7% (inactive) | 9.87 | 26.4 | inactive
16 | O=C(O)C(O)[C@@](O)(Cc1ccc(O)cc1)C(=O)O (stereo not given in full) | inactive | inactive | inactive | 5.41% (inactive) | 10.8 | 18.1 | inactive
17 | CC(=O)OC1CCC2(C)C(=CC=C3C2CCC2(C)C3CCC2C(C)/C=C/C(C)C(C)C)C1(C)C (stereo not given) | inactive | inactive | inactive | 1.79% (inactive) | 12.2 | 14.9 | inactive
18 | CC1(C)OC2C(CO)OC(n3cnc4c(=O)[nH]c(N)nc43)C2O1 (stereo not given) | inactive | inactive | inactive | 4.01% (inactive) | 24 | 28 | inactive
19 | CCCCCC1C(=O)CCC1CC(=O)O (stereo not given) | inactive | inactive | inactive | 5.46% (inactive) | 21.6 | 28.3 | inactive
20 | COc1cc2c(cc1O)C(Cc1ccc(O)cc1)N(C)CC2 (stereo not given) | inactive | inactive | inactive | 2.46% (inactive) | 13.5 | 17.7 | inactive
21 | O=C(O)c1cc2cc(Cl)ccc2[nH]1 | inactive | inactive | inactive | 4.59% (inactive) | 19.5 | 25.3 | inactive
22 | COC(=O)Oc1ccccc1C(=O)O | inactive | inactive | inactive | 5.3% (inactive) | 15.1 | 21.1 | inactive
23 | CC1=C(/C=C/C(C)=C/C=C/C(C)=C/C=C/C=C(C)/C=C/C=C(C)/C=C/C2=C(C)C(=O)C(O)CC2(C)C)C(C)(C)CC(O)C1=O (stereo not given) | inactive | inactive | inactive | 2.55% (inactive) | 25.7 | 27.4 | inactive
24 | OCC(O)C(O)[C@H](O[C@H]1OC(CO)C(O)C(O)C1O)[C@H](O)CO (stereo not given in full) | inactive | inactive | inactive | 3.91% (inactive) | 11.8 | 16 | inactive
25 | O=C(NCO)c1cccnc1 | inactive | inactive | inactive | 5.95% (inactive) | 14.8 | 25.7 | inactive
